# ± gives the standard deviation.
# T1: HaloTag-ATRX ADD domain (163-292)
# T1 chain: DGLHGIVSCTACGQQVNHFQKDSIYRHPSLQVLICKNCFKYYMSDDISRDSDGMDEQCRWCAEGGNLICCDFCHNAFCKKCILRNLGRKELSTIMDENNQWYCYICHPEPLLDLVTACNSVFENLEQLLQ
# Key:
# Assay in all cases: peptide microarray binding signal (635 nm), min-max normalized on array (fraction of array maximum); higher = stronger binding
# [1] = target: T1, HaloTag-ATRX ADD domain (163-292)
# In short: (§1)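 Binding signal is the mean intensity of triplicate spots, min-max scaled within each library. Histone 13-mer peptide–cellulose conjugates were spotted in triplicate on nitrocellulose with a Cy3 tracer and blocked overnight at 4°C. Probing lasted 1 h at 4°C, either with biotin-labelled HaloTag reader fusions (10 nM to 1 μM) and streptavidin-Alexa Fluor 647 or with rabbit histone antibodies (1:10,000 to 1:2,000) and anti-rabbit Alexa 647. An Axon GenePix 4000B read signal at 635 nm and misprints at 532 nm.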
# [2] = target: HaloTag-ING2 PHD (mouse Ing2 200-280)
# In short: as §1
# [3] = target: anti-H3K4me3 antibody ab8580
# In short: as §1
# [4] = target: anti-H3K9me3 antibody ab8898
# In short: as §1
# [5] = peptide region: H3 73-85, peptide modifications: H3K79me3, binder concentration: 1:2,000 dilution
# [6] = peptide region: H3 73-85, peptide modifications: H3K79me3, binder concentration: 1:10,000 dilution
# [7] = peptide region: H3 73-85, peptide modifications: H3K79me2, binder concentration: 1:2,000 dilution
# [8] = peptide region: H3 73-85, peptide modifications: H3K79me2, binder concentration: 1:10,000 dilution
# [9] = peptide region: H3 112-124, peptide modifications: H3K115ac H3K122me3, binder concentration: 1:2,000 dilution
# [10] = peptide region: H3 112-124, peptide modifications: H3K115ac H3K122me3, binder concentration: 1:10,000 dilution
# [11] = peptide region: H3 73-85, peptide modifications: H3K79me1, binder concentration: 1:2,000 dilution
# [12] = peptide region: H3 73-85, peptide modifications: H3K79me1, binder concentration: 1:10,000 dilution
# [13] = peptide region: H3 112-124, peptide modifications: H3K115ac H3R116cit, binder concentration: 1:2,000 dilution
# [14] = peptide region: H3 112-124, peptide modifications: H3K115ac H3R116cit, binder concentration: 1:10,000 dilution
binder,measurement,setting,value
EIAQDFKTDLRFQ [H3 73-85 E I A Q D F Kme3 T D L R F Q],peptide microarray binding signal,"[1]; peptide region: H3 73-85, peptide modifications: H3K79me3, binder concentration: 50 nM",0.0032 ± 3.5e-05
same,peptide microarray binding signal,"[1]; peptide region: H3 73-85, peptide modifications: H3K79me3, binder concentration: 500 nM",0.0059 ± 0.0008
same,peptide microarray binding signal,"[2]; peptide region: H3 73-85, peptide modifications: H3K79me3, binder concentration: 10 nM",0.00483 ± 8.8e-05
same,peptide microarray binding signal,"[2]; peptide region: H3 73-85, peptide modifications: H3K79me3, binder concentration: 100 nM",0.00723 ± 0.00027
same,peptide microarray binding signal,[3]; [5],0.00851 ± 0.00073
same,peptide microarray binding signal,[3]; [6],0.0112 ± 0.0053
same,peptide microarray binding signal,[4]; [5],0.227 ± 0.017
same,peptide microarray binding signal,[4]; [6],0.201 ± 0.042
EIAQDFKTDLRFQ [H3 73-85 E I A Q D F Kme2 T D L R F Q],peptide microarray binding signal,"[1]; peptide region: H3 73-85, peptide modifications: H3K79me2, binder concentration: 50 nM",0.002539 ± 2.2e-05
same,peptide microarray binding signal,"[1]; peptide region: H3 73-85, peptide modifications: H3K79me2, binder concentration: 500 nM",0.00633 ± 0.00033
same,peptide microarray binding signal,"[2]; peptide region: H3 73-85, peptide modifications: H3K79me2, binder concentration: 10 nM",0.00281 ± 3.1e-05
same,peptide microarray binding signal,"[2]; peptide region: H3 73-85, peptide modifications: H3K79me2, binder concentration: 100 nM",0.00376 ± 0.00014
same,peptide microarray binding signal,[3]; [7],0.00106 ± 6.2e-05
same,peptide microarray binding signal,[3]; [8],0.00097 ± 2e-05
same,peptide microarray binding signal,[4]; [7],0.0117 ± 0.004
same,peptide microarray binding signal,[4]; [8],0.00709 ± 0.00024
IHAKRVTIMPKDI [H3 112-124 I H A Kac R V T I M P Kme3 D I],peptide microarray binding signal,"[1]; peptide region: H3 112-124, peptide modifications: H3K115ac H3K122me3, binder concentration: 50 nM",0.0118 ± 0.00049
same,peptide microarray binding signal,"[1]; peptide region: H3 112-124, peptide modifications: H3K115ac H3K122me3, binder concentration: 500 nM",0.027 ± 0.0019
same,peptide microarray binding signal,"[2]; peptide region: H3 112-124, peptide modifications: H3K115ac H3K122me3, binder concentration: 10 nM",0.04 ± 0.0046
same,peptide microarray binding signal,"[2]; peptide region: H3 112-124, peptide modifications: H3K115ac H3K122me3, binder concentration: 100 nM",0.0592 ± 0.018
same,peptide microarray binding signal,[3]; [9],0.00634 ± 0.00027
same,peptide microarray binding signal,[3]; [10],0.00679 ± 0.00065
same,peptide microarray binding signal,[4]; [9],0.0228 ± 0.0018
same,peptide microarray binding signal,[4]; [10],0.0104 ± 0.00089
EIAQDFKTDLRFQ [H3 73-85 E I A Q D F Kme T D L R F Q],peptide microarray binding signal,"[1]; peptide region: H3 73-85, peptide modifications: H3K79me1, binder concentration: 50 nM",0.00649 ± 0.00015
same,peptide microarray binding signal,"[1]; peptide region: H3 73-85, peptide modifications: H3K79me1, binder concentration: 500 nM",0.02 ± 0.0022
same,peptide microarray binding signal,"[2]; peptide region: H3 73-85, peptide modifications: H3K79me1, binder concentration: 10 nM",0.0116 ± 0.0014
same,peptide microarray binding signal,"[2]; peptide region: H3 73-85, peptide modifications: H3K79me1, binder concentration: 100 nM",0.00475 ± 0.00052
same,peptide microarray binding signal,[3]; [11],0.00198 ± 0.00026
same,peptide microarray binding signal,[3]; [12],0.00234 ± 9.2e-05
same,peptide microarray binding signal,[4]; [11],0.0079 ± 0.00033
same,peptide microarray binding signal,[4]; [12],0.00357 ± 0.00023
IHAKRVTIMPKDI [H3 112-124 I H A Kac Rcit V T I M P K D I],peptide microarray binding signal,"[1]; peptide region: H3 112-124, peptide modifications: H3K115ac H3R116cit, binder concentration: 50 nM",0.00668 ± 0.00021
same,peptide microarray binding signal,"[1]; peptide region: H3 112-124, peptide modifications: H3K115ac H3R116cit, binder concentration: 500 nM",0.0105 ± 0.00017
same,peptide microarray binding signal,"[2]; peptide region: H3 112-124, peptide modifications: H3K115ac H3R116cit, binder concentration: 10 nM",0.0109 ± 0.00031
same,peptide microarray binding signal,"[2]; peptide region: H3 112-124, peptide modifications: H3K115ac H3R116cit, binder concentration: 100 nM",0.016 ± 0.00067
same,peptide microarray binding signal,[3]; [13],0.00179 ± 5.5e-05
same,peptide microarray binding signal,[3]; [14],0.00211 ± 3.4e-05
same,peptide microarray binding signal,[4]; [13],0.00154 ± 1.8e-05
same,peptide microarray binding signal,[4]; [14],0.00127 ± 1.3e-05

# Source: the supplement of paper PMC4022240
